From PubChem BioAssay (NCI)
About 83,000 compounds went through this panel and 20% of them were active in at least one assay; those are over-represented in the sample as a whole.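 Values shown are percent growth following 48 h exposure of cells in 96-well plates to a single concentration of compound; below 10 was considered active.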 The source made the active and inactive calls.

How the values were obtained:
Assay in all cases: NCI-60 one-dose screen, 48 h (100 = growth as untreated, 0 = no growth, -100 = all killed)
[1] = tested on: SR leukemia; conditions: 10 µM unless noted
[2] = tested on: RPMI-8226 leukemia; conditions: 10 µM unless noted
[3] = tested on: OVCAR-8 ovarian; conditions: 10 µM unless noted
[4] = tested on: OVCAR-5 ovarian; conditions: 10 µM unless noted
[5] = tested on: OVCAR-4 ovarian; conditions: 10 µM unless noted
[6] = tested on: SK-OV-3 ovarian; conditions: 10 µM unless noted
[7] = tested on: IGROV1 ovarian; conditions: 10 µM unless noted
[8] = tested on: OVCAR-3 ovarian; conditions: 10 µM unless noted
[9] = tested on: HS 578T breast; conditions: 10 µM
[10] = tested on: T-47D breast; conditions: 10 µM unless noted
[11] = tested on: MDA-MB-435 melanoma; conditions: 10 µM unless noted
[12] = tested on: SW-620 colon; conditions: 10 µM unless noted
[13] = tested on: MCF7 breast; conditions: 10 µM unless noted
[14] = tested on: HCT-116 colon; conditions: 10 µM unless noted
[15] = tested on: HCC-2998 colon; conditions: 10 µM
[16] = tested on: KM12 colon; conditions: 10 µM unless noted
[17] = tested on: BT-549 breast; conditions: 10 µM unless noted
[18] = tested on: NCI/ADR-RES ovarian; conditions: 10 µM unless noted

Measured: growth

Cc1cc(C(O)CN(C)C)cc2c1ccc1cc(C(C)C)ccc12 (stereo unspecified)
inactive: [4] 49.5% | [6] 83.7% | [8] 64.7%
active: [1] -19.6% | [2] -22.6% | [3] -46.5% | [5] -2.02% | [7] -64.4% | [9] -0.73% | [10] -33% | [11] -80.8% | [12] -89.8% | [13] -99.8% | [14] -100% | [15] -89.1% | [16] -95.5%

COC(=O)CNC(=O)[C@@H](OC)[C@@H]1Cc2cc3cc(OC4CC(OC5CC(O)C(O)C(C)O5)C(O)C(C)O4)c(C)c(O)c3c(O)c2C(=O)[C@H]1OC1CC(OC2CC(OC3CC(C)(O)C(O)C(C)O3)C(O)C(C)O2)C(O)C(C)O1 (stereo partly specified)
active: [2] 2.86% | [5] 2.95% | [8] 3.71% | [9] -6.65% | [17] -44.3% | [11] -39.2% | [13] 7.64% | [14] 3.52% | [15] -42.3% | [16] 6.86%
inactive: [1] 11.1% | [3] 12.4% | [4] 16.4% | [6] 24.3% | [7] 32% | [10] 11.3% | [12] 12.7%

COCC(=O)NC/C=C/c1ccc2ncnc(Nc3ccc(Oc4ccc(C)nc4)c(C)c3)c2c1
active: [6] -18.6% | [7] -8.37% | [10] -0.662%
inactive: [1] 22.5% | [2] 50.6% | [3] 38.5% | [4] 21.6% | [5] 40.1% | [8] 63.3% | [18] 57.1% | [17] 62% | [11] 32.9% | [12] 47.9% | [13] 49.1% | [14] 29.3% | [15] 36.6% | [16] 28.8%

COc1cc(CCc2cc(NC(=O)c3ccc(N4C[C@@H](C)N[C@@H](C)C4)cc3)n[nH]2)cc(OC)c1
active: [1] -11% | [16] 3.18%
inactive: [2] 41.5% | [3] 58.4% | [4] 29.7% | [5] 49.6% | [6] 25.6% | [7] 16.7% | [8] 78.8% | [18] 91.3% | [10] 63.7% | [17] 43.8% | [11] 28.4% | [12] 28.7% | [13] 19.9% | [14] 25.6% | [15] 56.3%

CO[C@H]1C[C@@H]2CC[C@@H](C)[C@@](O)(O2)C(=O)C(=O)N2CCCC[C@H]2C(=O)O[C@H]([C@H](C)C[C@@H]2CC[C@@H](O)[C@H](OC)C2)CC(=O)[C@H](C)/C=C(\C)[C@@H](O)[C@@H](OC)C(=O)[C@H](C)C[C@H](C)\C=C/C=C/C=C/1C
active: [10] -5.21% | [13] 7.85%
inactive: [1] 11.5% | [2] 23.8% | [3] 38.7% | [4] 56.6% | [5] 22.9% | [6] 34.3% | [7] 13.8% | [8] 47.6% | [18] 49% | [17] 20.3% | [11] 36.9% | [12] 51.3% | [14] 39.5% | [15] 58.6% | [16] 42.8%

C=CCn1c(=O)c2cnc(Nc3ccc(N4CCN(C)CC4)cc3)nc2n1-c1cccc(C(C)(C)O)n1
active: [1] 4.58% | [3] 8.75% | [6] -1.76% | [7] 3.06% | [8] -8.58% | [17] 1.3% | [11] -61.7% | [14] 2.48% | [15] 9.01% | [16] 0.327%
inactive: [2] 10.1% | [4] 25.1% | [5] 20.2% | [18] 25.1% | [10] 36.4% | [12] 14.6% | [13] 15.7%

O=C1C=CC2(NN=C(c3ccccc3)N2c2cccc(Cl)c2)c2cccc(O)c21 (stereo unspecified)
active: [11] -91.9%
inactive: [1] 49.9% | [2] 57.4% | [3] 63.1% | [4] 52.8% | [5] 59.3% | [6] 92.5% | [7] 70.4% | [8] 36.6% | [18] 56% | [10] 101% | [17] 61.7% | [12] 82% | [13] 62.5% | [14] 54.8% | [15] 90.8% | [16] 64.9%

CS(=O)(=O)CCNCc1ccc(-c2ccc3ncnc(Nc4ccc(OCc5cccc(F)c5)c(Cl)c4)c3c2)o1
active: [1] 3.31% | [2] -15.4% | [3] -26.5% | [5] -51.2% | [6] -6.37% | [7] 9.76% | [8] -63.1% | [18] 8.75% | [10] -11.9% | [17] 8.25% | [12] -56.1% | [13] -39.3% | [15] -83.6% | [16] -34.9%
inactive: [4] 65.2% | [11] 31.2% | [14] 41.2%

O=C(NC[C@H](O)CO)c1ccncc1Nc1ccc(I)cc1F
inactive: [1] 57.2% | [2] 74.6% | [3] 66.9% | [5] 41.4% | [6] 33.8% | [7] 16.3% | [8] 83.7% | [18] 58.7% | [10] 47.7% | [17] 88% | [11] 35.2% | [12] 17.4% | [13] 49.1% | [16] 16.6%
active: [4] 7.42% | [14] 9.79% | [15] 2.1%

N[C@@H]1CCCN(c2c(/C=C3\SC(=O)NC3=O)cccc2-c2ccccc2)C1
inactive: [1] 22.1% | [2] 13% | [3] 61.1% | [4] 64.4% | [5] 11.4% | [6] 63.6% | [7] 66.7% | [8] 54.2% | [18] 88.1% | [10] 25.7% | [11] 56.7% | [12] 60.3% | [13] 45.3% | [14] 50.6% | [15] 74.8% | [16] 60.3%
active: [17] 0.186%

CCCCOc1nc2cc(Cl)ccc2cc1/C=C/c1cc(/C=C/c2cc3ccc(Cl)cc3nc2OCCCC)n(-c2ccccc2)n1
inactive: [1] 73% | [2] 111% | [3] 77.8% | [4] 107% | [5] 111% | [6] 51.5% | [7] 89.3% | [8] 103% | [18] 93.2% | [10] 65.7% | [17] 89.3% | [11] 112% | [12] 105% | [13] 94.5% | [14] 85.3% | [15] 102% | [16] 94.9%

CC(C)n1c(NCCc2ccc(O)c(O)c2)nc2c1c(=O)n(C)c(=O)n2C
inactive: [1] 87.2% | [2] 77.4% | [3] 104% | [4] 79.2% | [5] 90.9% | [6] 108% | [7] 110% | [8] 102% | [18] 93.1% | [10] 93.7% | [17] 84.5% | [11] 98.5% | [12] 102% | [13] 95.4% | [14] 97% | [15] 86.9% | [16] 91%

CNC(=O)c1cc(COc2nnc(Nc3ccc(Cl)cc3)c3ccoc23)ccn1
active: [5] -38.4% | [6] -60.8%
inactive: [1] 61.3% | [2] 89.9% | [3] 14.3% | [4] 23.5% | [7] 24.7% | [8] 46.6% | [18] 15.2% | [10] 15.2% | [17] 29.8% | [11] 73.2% | [12] 108% | [13] 48.1% | [14] 35.5% | [15] 94.3% | [16] 53.8%

O=C(Cc1ccc(-c2ccc(OCCN3CCOCC3)cc2)cn1)NCc1ccccc1
inactive: [2] 14.5% | [4] 29.9% | [5] 47.9% | [7] 15.5% | [8] 20.3% | [10] 34.2% | [12] 21.3% | [13] 10.7%
active: [1] 6.9% | [3] 1.32% | [6] -11.9% | [18] 0.0856% | [17] 3.61% | [11] -21.8% | [14] 6.1% | [15] 8.15% | [16] 6.91%

C1=C\COCc2cc(ccc2OCCN2CCCC2)Nc2nccc(n2)-c2cccc(c2)COC/1
active: [1] -8.75% | [2] -32% | [3] 6.66% | [4] -6.58% | [5] -4.87% | [6] -27.6% | [7] -18.7% | [8] 2.03% | [18] 0.945% | [10] -23.5% | [11] -54.6% | [12] 3.2% | [13] -25.1% | [14] 1.18% | [15] -16.4% | [16] -9.97%
inactive: [17] 21.9%

Cc1c(NC(=O)OC[C@@H]2COCCN2)cn2ncnc(Nc3ccc4c(cnn4Cc4cccc(F)c4)c3)c12
active: [1] -4.38% | [2] 5.44% | [3] -4.01% | [4] 7.38% | [6] -9.89% | [7] -4.73% | [10] -16.7% | [17] 0.365% | [11] 2.07% | [12] 1.74% | [13] 1.5% | [14] 0.842% | [15] 3.83% | [16] 8.03%
inactive: [5] 24% | [8] 12.8% | [18] 19.8%
